# Measured values taken from PubChem BioAssay (NCATS).
# Where “and” joins values, the source holds several entries; their conditions need not be identical. Equal values may be shown once. Inconclusive results are not listed. Calls of active or inactive are those of the source. The call rests on the fitted dose curve; in most records, active means well fitted activation curve with a large enough effect; inconclusive means small, poorly fitted or top-dose-only effect; inactive means no such curve, though single readings can be large or run the other way.
# Target: Cellular tumor antigen p53 (Homo sapiens) (UniProt P04637)
# Assay: Primary qHTS for small molecule compounds that upregulate eGFP-tagged delta133p53alpha (in N-terminal) cells. (AID 2060322); further: nearly all actives have a fitted effect of over 75% in size;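 on activation: cells pre-induced with doxycycline then dosed without doxycycline; series mostly up to about 56 µM; 0% = DMSO vehicle and 100% = reference activator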
# Details: NCI-H358 eGFP-delta133p53alpha fluorescence, 24 h; activation: stronger effect = higher value
# In short: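 NCI-H358 cells pre-induced 24 h with 10 ng/ml doxycycline for eGFP-delta133p53alpha, plated dox-free and exposed 24 h at 37C to titrated compounds. Fixed, Hoechst-stained; gated GFP peak intensity by laser scanning cytometry, normalized to DMSO (0%) and 57.5 uM 5-azacytidine (100%).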
# Potency means the concentration at half of the fitted maximal effect.
# Chain of Cellular tumor antigen p53 (Homo sapiens) (P04637 whole entry, looked up): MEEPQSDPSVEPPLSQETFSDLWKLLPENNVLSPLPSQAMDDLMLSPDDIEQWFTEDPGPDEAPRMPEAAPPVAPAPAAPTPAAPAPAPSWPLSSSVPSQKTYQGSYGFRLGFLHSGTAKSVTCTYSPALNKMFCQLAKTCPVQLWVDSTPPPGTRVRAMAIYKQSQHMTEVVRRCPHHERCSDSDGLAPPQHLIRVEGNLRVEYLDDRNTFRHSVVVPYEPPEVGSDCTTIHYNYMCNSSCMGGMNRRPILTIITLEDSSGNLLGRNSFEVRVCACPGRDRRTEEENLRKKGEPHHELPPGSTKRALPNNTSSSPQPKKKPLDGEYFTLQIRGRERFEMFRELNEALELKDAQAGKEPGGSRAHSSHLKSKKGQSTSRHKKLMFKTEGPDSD
Compound,activation,Potency
O=C(Cn1ccnc1[N+](=O)[O-])NCCO,-9.21% (inactive),–
CC1(C)OC(=O)Nc2ccc(Br)cc21,3.95% (inactive),–
Nc1nc(=O)n([C@@H]2O[C@H](CO)[C@@H](O)[C@@H]2F)cc1I,-22% (inactive),–
NC(=O)N1c2ccccc2CC(=O)c2ccccc21,19.2% (inactive) and 34.6% (inactive),–
Cc1c(O)cccc1C(=O)N[C@@H](CSc1ccccc1)[C@H](O)CN1C[C@H]2CCCC[C@@H]2C[C@@H]1C(=O)NC(C)(C)C,-23% (inactive),–
COc1ccc(S(=O)(=O)ON=C2C=C(C)C(=O)C(C)=C2)cc1,–,34.3 µM (active)
O=C(O)Cn1c(C(=O)Nc2nc(-c3ccccc3Cl)cs2)cc2ccccc21,5.08% (inactive),–
COCCOCC(OC)OC,-6.69% (inactive),–
COC(=O)N[C@H](C(=O)N1CCC[C@@H]1c1ncc(-c2ccc(-c3ccc(-c4cnc([C@@H]5CCCN5C(=O)[C@@H](NC(=O)OC)C(C)C)[nH]4)cc3)cc2)[nH]1)C(C)C,77.3% (inactive),–
CC(=O)[C@@]1(O)CC[C@H]2[C@@H]3C[C@H](C)C4=CC(=O)C=C[C@]4(C)[C@@]3(F)[C@@H](O)C[C@@]21C,-11.7% (inactive),–
Nc1ccc(C(=O)OCC(O)CO)cc1 (stereo not given),6.21% (inactive),–
O=C1[C@H]2CCCC[C@H]2C(=O)N1CCCCN1CCN(c2nsc3ccccc23)CC1,10.7% (inactive),–
COC(=O)c1ccc(NC(C)=O)cc1OC,-12.6% (inactive),–
CO/N=C(\C(=O)O)c1csc(NC(=O)CCl)n1,-17.5% (inactive),–
CCC(C=C[C@@H]1OC(=O)C=C[C@H]1C)=C[C@H](C)CC=CC(C)=C[C@@H](C)C(=O)[C@@H](C)[C@H](O)[C@@H](C)CC(C)=CC(=O)O,–,0.287 µM (active)
COc1ccccc1OC(=O)Oc1ccccc1OC,6.69% (inactive),–
c1ccc(CNCCNCc2ccccc2)cc1,2.51% (inactive),–
OCC(CO)N[C@H]1C[C@](O)(CO)[C@@H](O)[C@H](O)[C@H]1O,-11.7% (inactive),–
CC(C)(C)c1ccc(C(=O)CCCCl)cc1,3.95% (inactive),–
O=C(O)c1ccccc1NCCc1ccccc1,-1.69% (inactive),–

Compound,activation,Potency
NS(=O)(=O)c1cc(C(=O)O)cc(N2CCCC2)c1Oc1ccccc1,-9.6% (inactive),–
O=C(O)CN1C(=O)c2cccc3cccc(c23)C1=O,-6.69% (inactive),–
COC(=O)C1=C(C)NC(C)=C(C(=O)OCC(C)=O)C1c1ccccc1[N+](=O)[O-] (stereo not given),1.69% (inactive),–
CC[N+](CC)(CC)CCOc1ccc(/C=C/c2ccccc2)cc1,-19.2% (inactive),–
C[N+]1(CC2COC(c3ccccc3)(C3CCCCC3)O2)CCCCC1 (stereo not given),10.9% (inactive),–
OCCOCCN1CCN(C2=Nc3ccccc3Sc3ccccc32)CC1,7.53% (inactive),–
CN1CCN(c2cc3c(cc2F)c(=O)c(C(=O)O)cn3-c2ccc(F)cc2)CC1,20.1% (inactive),–
O=c1[nH]cnc2nc[nH]c12,-9.6% (inactive),–
CC=C1C2C=C(C)CC1(N)c1ccc(=O)[nH]c1C2 (stereo not given),-14.9% (inactive),–
C[C@]12C=CC(=O)C=C1CC[C@@H]1C2=CC[C@]2(C)[C@@H](C(=O)CN3CCN(c4cc(N5CCCC5)nc(N5CCCC5)n4)CC3)CC[C@@H]12,-22.1% (inactive),–
COc1cc(C(=O)N2CCCCCCC2)cc(OC)c1OC,-6.21% (inactive),–
COc1cc2c3cc1Oc1cc(ccc1O)C[C@@H]1c4c(cc(OC)c(O)c4Oc4ccc(cc4)C[C@@H]3N(C)CC2)CC[N+]1(C)C,19.8% (inactive),–
CCCCCCCCCCCCCC(=O)OC(C)C,14.1% (inactive),–
CCOC(=O)[C@H](CCc1ccccc1)N[C@@H](C)C(=O)N1CCCC1C(=O)O (stereo not given in full),-2.61% (inactive),–
C[C@@H](O)[C@H]1C(=O)N2C(C(=O)O)=C(S[C@@H]3CN[C@H](C(=O)N(C)C)C3)[C@H](C)[C@H]12,7.34% (inactive),–
C[C@@]12C(=O)OC(=O)[C@@]1(C)C1CCC2O1,–,9.68 µM (active)
N[C@H]1C(O)O[C@H](CO)[C@@H](O)[C@@H]1O (stereo not given in full),-0.837% (inactive),–
Cn1cc[nH]c1=S,-1.69% (inactive),–
CC[C@H]1OC(=O)[C@H](C)[C@@H](O[C@H]2C[C@@](C)(OC)[C@@H](O)[C@H](C)O2)[C@H](C)[C@@H](O[C@@H]2O[C@@H](C)C[C@H](N(C)C)[C@@H]2O)[C@](C)(O)C[C@@H](C)C(=O)[C@H](C)[C@@H](O)[C@]1(C)O,29.3% (inactive),–
CN=C(NC#N)NCCSCc1csc(N=C(N)N)n1,9.6% (inactive),–
